# Screening results from PubChem BioAssay.
# Only some compounds are listed: those with a hit (about 8.9% of all), similar ones and a draw of the others.
# MCF10A rerep: A quantitative high throughput screen for small molecules that induce DNA re-replication in MCF 10a normal breast cells; actives 2.9% (n = 350,000); Potency, µM (doses to about 46.1 µM), for the others: top-dose activity, positive = re-replication, actives largely listed as activators; MCF 10A DNA re-replication, Hoechst nuclear intensity, 48 h; note: potency is the fitted concentration of half-maximal effect; % of control where 0% means no effect; nearly all actives have a fitted effect of over 50% in size
# KB-V1 MDR tox: qHTS assay for MDR1-selective chemotherapeutics: Primary screen using the drug-selected MDR subline cells KB-V1 | AID 1347076, 2019 | Potency, µM (highest dose often 46.1 µM), actives largely listed as cytotoxic | actives 3.4% (n = 400,000) | KB-V1 MDR cells viability, CellTiter-Glo, 72 h; note: potency is the fitted concentration of half-maximal effect; % is set by controls: 0 for no effect and ±100 for the full control effect; nearly all actives have a fitted effect of over 60% in size
#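 Following 72 h at 37 degrees C with compound, KB-V1 cell viability was read by CellTiter-Glo luminescence, medium being phenol-red-free DMEM plus 10% FBS; concentration-response parameters came from normalized, curve-fitted qHTS data.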
# D3 ag: qHTS of D3 Dopamine Receptor Agonist: qHTS; actives 0.58% (n = 410,000); max activation, %; D3R DiscoveRx beta-arrestin cells, luminescence, 90 min; AID 652048, 2013; D(3) dopamine receptor (Homo sapiens), P35462; in the data active = max activation above about 30%; note: 0% is about no effect
# Target sequence (P35462 whole entry, looked up): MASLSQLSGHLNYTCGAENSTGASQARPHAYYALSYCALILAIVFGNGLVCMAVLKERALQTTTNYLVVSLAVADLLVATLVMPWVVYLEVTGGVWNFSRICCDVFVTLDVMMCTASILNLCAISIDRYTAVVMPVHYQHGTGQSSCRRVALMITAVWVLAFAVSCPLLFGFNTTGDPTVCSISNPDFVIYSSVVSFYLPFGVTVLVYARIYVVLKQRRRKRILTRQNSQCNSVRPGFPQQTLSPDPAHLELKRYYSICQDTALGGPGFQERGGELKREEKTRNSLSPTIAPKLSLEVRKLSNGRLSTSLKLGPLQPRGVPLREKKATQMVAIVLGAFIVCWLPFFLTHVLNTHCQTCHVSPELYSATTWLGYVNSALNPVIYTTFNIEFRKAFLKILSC
#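 Agonist-mode cell screen: cells plated at 1500/well and incubated overnight at 37 °C, then exposed to library compounds for 90 min at 37 °C. Detection reagent was added for 30–60 min at room temperature, and luminescence was read.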
# D3 antag: qHTS of D3 Dopamine Receptor Antagonist: qHTS; actives 2.5% (n = 360,000); max response, negative = inhibition, %; D3R cells, DiscoveRx beta-arrestin luminescence, antagonist mode; hits give low values; D(3) dopamine receptor (Homo sapiens), P35462; in the data active = max response below about -50%; inconclusive = no clear call, values can overlap the other calls; note: % is set by controls: 0 for no effect and ±100 for the full control effect
#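 Cells plated overnight at 1500 cells/well, then exposed to library compounds with dopamine controls for 90 minutes at 37 degrees C. DiscoveRx reagent added for 30–60 minutes at room temperature; luminescence read, quantitative HTS format.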
# SW480 rerep: A quantitative high throughput screen for small molecules that induce DNA re-replication in SW480 colon adenocarcinoma cells; SW480 DNA re-replication, Hoechst DNA content imaging, 48 h; Potency, µM (series often up to 46.1 µM), inactives show at the highest dose re-replication activation, most hits filed as activators; actives 1.8% (n = 340,000); note: potency is the fitted concentration of half-maximal effect; % of control where 0% means no effect; nearly all actives have a fitted effect of over 55% in size
#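 Compounds, transferred as 23 nL by pin tool, were incubated with cells for 48 hr; DNA content per nucleus was then quantified by Hoechst staining and fluorescence plate imaging.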
# KB-3-1 tox: qHTS assay for MDR1-selective chemotherapeutics: Primary screen using the parental adenocarcinoma cell KB-3-1; KB-3-1 viability, CellTiter-Glo ATP luminescence, 72 h; Potency, µM (top dose mostly 46.1 µM), usual class: cytotoxic; actives 1.4% (n = 400,000); note: potency is the fitted concentration of half-maximal effect; % is set by controls: 0 for no effect and ±100 for the full control effect; nearly all actives have a fitted effect of over 60% in size
#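 Multi-concentration cytotoxicity screen in KB-3-1 cells grown in DMEM lacking phenol red with 10% FBS. After 72 h at 37 °C with compound, ATP-dependent luminescence was recorded.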
# Active calls of the source: *; i = inactive; ? = inconclusive; nt = no result given. Unless noted, calls come from the whole dose curve; as a rule, active = well fitted curve in the direction sought with a large enough effect; inconclusive = small, poorly fitted or top-dose-only effect, or another doubt; inactive = no such curve, though single readings can be large; an effect the other way counts as inactive or inconclusive.
SMILES,MCF10A rerep,KB-V1 MDR tox,D3 ag,D3 antag,SW480 rerep,KB-3-1 tox
O=C(Cn1c(-c2cccs2)cc2cc(F)ccc21)NCCCN1CCN(c2ccccc2F)CC1,nt,i,28,nt,nt,i
CCc1ccc(Oc2nnnn2-c2ccc(C(N)=O)cc2)cc1,-4%,i,-3,11,1%,i
CN(C)S(=O)(=O)N1CCN(CC(O)COc2ccc(C(=O)c3ccccc3)cc2)CC1 (centres undefined),9%,i,-8,21,-3%,i
COc1cccc(/C=C/C(=O)Nc2ccc3nc(N4CCN(C)CC4)cc(C)c3c2)c1OC,nt,i,-20,nt,nt,i
CCOC(=O)Cc1csc(NC(=O)CN2CCCCC2)n1,11%,i,-8,-55*,27%,i
CC(NC(=O)c1ccc(N2Cc3ccccc3Oc3ncccc32)s1)c1ccccc1 (centres undefined),nt,i,-4,nt,nt,i
O=C(CNc1ccc2c(c1)OCO2)N/N=C\c1cn(Cc2ccc(F)cc2)c2ccccc12,21µM*,nt,nt,nt,-2%,nt
O=C(c1ccncc1)c1ccc(N2CCN(C3CC(=O)N(Cc4ccccc4)C3=O)CC2)cc1 (centres undefined),?,16µM*,11,19,-2%,?
COc1cc(-c2cc3nc(NCCOc4ccccc4)ccn3n2)cc(OC)c1OC,nt,16µM*,5,20,nt,?
CCN1/C(=C/C=C/c2oc3ccc(-c4ccccc4)cc3[n+]2CC)Oc2ccc(-c3ccccc3)cc21,-9%,15µM*,7,-5,?,9.2µM*
CN(C)CC/C=C1\c2cc(F)ccc2CSc2ccccc21,9%,21µM*,-43,-52*,14%,i
CC(C)Oc1ccc(CNC(=O)C2COc3ccccc3C2)cc1 (centres undefined),nt,i,-1,nt,nt,i
O=S(=O)(Nc1nc2ccccc2nc1Cl)c1ccc2ccccc2c1,23µM*,?,11,6,3%,i
Cc1ccc(-c2c[n+](Cc3ccc(Cl)c(Cl)c3)c3n2CCC3)cc1,?,i,-8,-24,60%,3.7µM*
COc1ccc(NS(=O)(=O)c2ccc(N3CCOCC3)c(NC(=O)c3ccccc3Cl)c2)cc1,?,10µM*,-5,-1,?,16µM*
CC1(c2cccc(Br)c2)NC(=O)N(CC(=O)NCC2CCCO2)C1=O (centres undefined),13%,i,-2,-9,-3%,i
COc1cccc(C=NNC(=S)NN=Cc2cccc(OC)c2OC)c1OC,18µM*,?,6,19,-4%,i
CCCCCCc1cc2cc(C(=O)Nc3ccccc3)c(=O)oc2cc1O,?,2.3µM*,51*,51,2.1µM*,i
Cn1c(C(=O)NCCCN2CCN(c3ccc(F)cc3)CC2)cc2c(=O)n(C)c3ccccc3c21,0%,i,-14,-84*,-2%,i
COc1ccc(-n2nnnc2S(=O)(=O)Cc2ccc(C(=O)O)cc2)cc1,16µM*,i,5,36,7.3µM*,i
O=C(NC1CCCC1)c1cc2nc(-c3ccccc3)cc(-c3ccccc3)n2n1,?,i,4,14,-3%,i
NC(=NCCc1ccc(Cl)cc1)NS(=O)(=O)c1ccc(F)cc1,-11%,15µM*,2,13,-16%,?
COc1ccc(S(=O)(=O)c2c(SC)nn(CC(=O)Nc3cccc(C)c3C)c2N)cc1,nt,i,-8,nt,nt,i
O=C(Nc1cccc(Br)c1)Nc1nc2c(s1)CCCCCC2,nt,?,-18,nt,nt,i
O=C(CN1C(=O)CCc2cc(S(=O)(=O)N3CCOCC3)ccc21)NCc1ccc(F)cc1,nt,?,3,nt,nt,i
SMILES,MCF10A rerep,KB-V1 MDR tox,D3 ag,D3 antag,SW480 rerep,KB-3-1 tox
COc1cc2c(cc1OC)CN(C(=O)/C=C/c1cccs1)CC2,4.1µM*,?,-4,5,13µM*,3.7µM*
CN(C)CCCNC(=O)N1c2ccccc2C=Cc2ccccc21,-3%,i,-9,-52*,2%,i
O=C(Nc1nc2ccccc2s1)C1c2ccccc2Oc2ccccc21,?,18µM*,-13,-23,?,i
Cc1nn(Cc2c(Cl)cccc2Cl)c(Cl)c1/C=N/NC(=O)c1cccnc1,21µM*,i,-3,13,?,i
Cc1cc(C)c(C#N)c(SCc2ccccc2)n1,-1%,i,-14,26,-2%,i
Cc1ccccc1Nc1nn2c(=O)c3ccc(C(=O)NCc4ccccc4)cc3nc2s1,nt,nt,-3,nt,nt,nt
COC(=O)c1ccccc1NC(=O)N1CCN(C(=O)c2ccco2)CC1,3%,7.3µM*,6,-5,-8%,?
CCN(C[C@H]1N[C@@](Cc2ccccc2)(C(=O)OC)[C@H]2C(=O)N(C)C(=O)[C@@H]12)C(=O)C1CCCCC1,-18%,i,-32,-18,?,i
Cc1ccc(NC(=O)Cn2c(=O)n(CCCCC(=O)NCCc3ccccc3)c(=O)c3ccccc32)cc1,nt,i,-3,nt,nt,i
COc1ccccc1C(=O)Nc1ccc(Cc2ccncc2)cc1,-37%,9.2µM*,-11,-26,4%,?
O=C(CSc1nncs1)Nc1ccc(N2CCCCC2)cc1,-1%,16µM*,10,-1,-5%,?
CCOC(=O)c1c(NC(=O)CC2Nc3cc(C)c(C)cc3NC2=O)sc(C)c1C (centres undefined),3%,i,-6,-57*,-1%,i
CCCCC(c1nnnn1C1CCCC1)N1CCN(C2CCCCC2)CC1 (centres undefined),?,i,-23,-60*,-3%,i
